Laboratory results published in ChEMBL document CHEMBL4296182, “CO-ADD screening of NIH NCI Diversity Set V”.
For some of these results: Measured potencies and affinities stand elsewhere.

System: Escherichia coli
Experiment: Antibacterial activity against Escherichia coli ATCC 25922 (CO-ADD:GN_001); MIC in CAMBH media using NBS plates, by Resazurin F(560/590)
Assay type: functional
Details: Concentration 20 uM, ASSAY_TEST Inhibition of Bacterial Growth, detection method Resazurin, Fluorescence (ex560/em590), MEDIA CAMHB, plate type 384well, CORNING #3640, time 18 hr

SMILES | Inhibition [%]
CCC(C)n1c(C)cc(=O)n1C(C)CC (stereo unspecified) | -0.28
CC(C)(C)N1CCC1CN (stereo unspecified) | 10.97
CCOc1ccc(/C=C2\CCc3ccccc3C2=O)cc1 | -2.65
Cc1ccc(S(=O)(=O)NC(=O)Nc2nccs2)cc1 | 9.78
NC(=O)CCC(C(=O)O)N1C(=O)C2C3CCC(C3)C2C1=O (stereo unspecified) | -8.27
Cn1ncc2c(NCc3ccccc3)ncnc21 | 13.47
N#CNC(=N)c1ccccc1 | -14.26
CCOC(=O)/C=C/c1nc(O)c(C)c(C(=O)OCC)n1 | 5.55
Nc1o[nH]c(=O)c1C1CCCCC1 | 16.54
CCCCOc1ccc(OC(=O)Nc2cc(Cl)ccc2OC)cc1 | 2.93
O=C(COc1cc(Cl)c(Cl)cc1Cl)Nc1ccc([N+](=O)[O-])cc1Cl | 13.57
NNC(=O)Cc1cc(O)[nH]n1 | 4.91
Cc1cccc(Nc2sc(C(=O)c3cc4cc(Cl)ccc4o3)c(N)c2C#N)c1 | 6.28
S=C1N(c2ccccc2)CN(C2CCCCC2)CN1c1ccccc1 | -2.84
[O-]/[N+](=C\c1ccccc1)CC1(O)CCCCC1 | 21.78
COc1cc(-c2ccc(Nc3ccccc3C(=O)O)c(OC)c2)ccc1Nc1ccccc1C(=O)O | 4.59
O[C@@H](c1cc(-c2ccc(C(F)(F)F)cc2)nc(C(F)(F)F)c1)[C@H]1CCCCN1 | 8.91
N#Cc1cnn(-c2cccc(Cl)c2)c1-n1cccc1 | 14.62
Cc1cccc(C)c1NC(=O)NCc1ccco1 | 6.33

SMILES | Inhibition [%]
NC(=O)Oc1cccc(OC(N)=O)c1 | 4.31
COc1ccc(C2OC3=Nc4cc(C)c(C)cc4NC3=C2O)cc1 (stereo unspecified) | 1.83
CC1(C)CC(=O)C(CC(=O)c2ccccc2)=C(NNC(=N)N)C1 | 4.18
COc1ccc2c(c1)C(=O)C1NC(=O)NC(=O)C1(Br)N2 (stereo unspecified) | 15.57
[O-][n+]1nc2ccccc2c2ccccc21 | -9.04
NC(=O)N/N=C1\CC2CC1C1C=CCC21 (stereo unspecified) | 8.37
Sc1cnnc2ccccc12 | -15.13
NC(=O)c1cc2c3ccccc3ccn2c1-c1ccccc1 | 3.37
CC12CCC(/C(=N/c3ccc(/N=C4\C(=O)C5(C)CCC4C5(C)C)cc3)C1=O)C2(C)C | 14.23
O=C(Nc1ccc(Oc2ccc(NC(=O)Nc3ccccc3Cl)cc2)cc1)Nc1ccccc1Cl | 14.43
COCC(=O)OC1CCn2c1nc1c2C(=O)C(C)=C(NC(C)=O)C1=O (stereo unspecified) | -2.53
O=c1nc2onnc2c(/C=N\O)[nH]1 | 10.25
O=C(O)CSc1ccc(NC(=O)Nc2ccccc2F)cc1 | 2.53
Nc1cc(-c2ccccc2)ccc1O | 6.67
O=C1/C(=N\c2cccc(Cl)c2)CC(c2ccc(Cl)cc2)N1c1cccc(Cl)c1 (stereo unspecified) | 10.42
CC(=O)NS(=O)(=O)c1ccc2sc(C)nc2c1 | 8.35
COc1ccc(/C(C#N)=C/c2cccnc2)cc1 | 11.08
Cn1cnc([N+](=O)[O-])c1Sc1nnc(-c2cccnc2)n1C | -1.31
CN(C)c1ccc(/C=C(\C#N)C(=O)c2ccccc2)cc1 | 8.74

System: Klebsiella pneumoniae
Details: Concentration 20 uM; ASSAY_TEST Inhibition of Bacterial Growth; detection method Absorption (OD600); MEDIA CAMHB; plate type 384well; NBS; CORNING #3640; time 18 hr

SMILES | Inhibition [%]
CCC(C)n1c(C)cc(=O)n1C(C)CC (stereo unspecified) | 0.77
CC(C)(C)N1CCC1CN (stereo unspecified) | 10.11
CCOc1ccc(/C=C2\CCc3ccccc3C2=O)cc1 | 4.93
Cc1ccc(S(=O)(=O)NC(=O)Nc2nccs2)cc1 | 14.17
NC(=O)CCC(C(=O)O)N1C(=O)C2C3CCC(C3)C2C1=O (stereo unspecified) | 4.97
Cn1ncc2c(NCc3ccccc3)ncnc21 | 1.24
N#CNC(=N)c1ccccc1 | 9.63
CCOC(=O)/C=C/c1nc(O)c(C)c(C(=O)OCC)n1 | 4.47
Nc1o[nH]c(=O)c1C1CCCCC1 | 10.69
CCCCOc1ccc(OC(=O)Nc2cc(Cl)ccc2OC)cc1 | 11.91
O=C(COc1cc(Cl)c(Cl)cc1Cl)Nc1ccc([N+](=O)[O-])cc1Cl | 15.89
NNC(=O)Cc1cc(O)[nH]n1 | -1.33
Cc1cccc(Nc2sc(C(=O)c3cc4cc(Cl)ccc4o3)c(N)c2C#N)c1 | 5.96
S=C1N(c2ccccc2)CN(C2CCCCC2)CN1c1ccccc1 | 1.62
[O-]/[N+](=C\c1ccccc1)CC1(O)CCCCC1 | 2.39
COc1cc(-c2ccc(Nc3ccccc3C(=O)O)c(OC)c2)ccc1Nc1ccccc1C(=O)O | -0.01
O[C@@H](c1cc(-c2ccc(C(F)(F)F)cc2)nc(C(F)(F)F)c1)[C@H]1CCCCN1 | 19.18
N#Cc1cnn(-c2cccc(Cl)c2)c1-n1cccc1 | 3.39
Cc1cccc(C)c1NC(=O)NCc1ccco1 | 8.14

SMILES | Inhibition [%]
NC(=O)Oc1cccc(OC(N)=O)c1 | 5.21
COc1ccc(C2OC3=Nc4cc(C)c(C)cc4NC3=C2O)cc1 (stereo unspecified) | 7.32
CC1(C)CC(=O)C(CC(=O)c2ccccc2)=C(NNC(=N)N)C1 | -0.42
COc1ccc2c(c1)C(=O)C1NC(=O)NC(=O)C1(Br)N2 (stereo unspecified) | 4.36
[O-][n+]1nc2ccccc2c2ccccc21 | 13.55
NC(=O)N/N=C1\CC2CC1C1C=CCC21 (stereo unspecified) | 17.34
Sc1cnnc2ccccc12 | 9.37
NC(=O)c1cc2c3ccccc3ccn2c1-c1ccccc1 | 9.25
CC12CCC(/C(=N/c3ccc(/N=C4\C(=O)C5(C)CCC4C5(C)C)cc3)C1=O)C2(C)C | 11.61
O=C(Nc1ccc(Oc2ccc(NC(=O)Nc3ccccc3Cl)cc2)cc1)Nc1ccccc1Cl | 12.03
COCC(=O)OC1CCn2c1nc1c2C(=O)C(C)=C(NC(C)=O)C1=O (stereo unspecified) | 8.02
O=c1nc2onnc2c(/C=N\O)[nH]1 | 15.41
O=C(O)CSc1ccc(NC(=O)Nc2ccccc2F)cc1 | 17.8
Nc1cc(-c2ccccc2)ccc1O | 17.45
O=C1/C(=N\c2cccc(Cl)c2)CC(c2ccc(Cl)cc2)N1c1cccc(Cl)c1 (stereo unspecified) | 18.13
CC(=O)NS(=O)(=O)c1ccc2sc(C)nc2c1 | 5.23
COc1ccc(/C(C#N)=C/c2cccnc2)cc1 | 6.19
Cn1cnc([N+](=O)[O-])c1Sc1nnc(-c2cccnc2)n1C | 17.06
CN(C)c1ccc(/C=C(\C#N)C(=O)c2ccccc2)cc1 | 11.84
